Data reported in the supplement of paper PMC11732987, “Enantioselective OTUD7B fragment discovery through chemoproteomics screening and high-throughput optimisation” (Communications Chemistry, 2025).

Key:
Experiment in all cases: log2 ratio of Biotin-Ahx-Ub-VS probe labelling (fragment/DMSO); higher = less target engagement (more negative = stronger competition), active = hit call of the paper (q ≤ 0.05, log2 ratio ≤ -1)
Details in all cases: compound concentration: 200 uM; treatment time: 3 h
[1] = target: T1, USP42 (UniProt Q9H9J4)
T1 sequence (whole entry): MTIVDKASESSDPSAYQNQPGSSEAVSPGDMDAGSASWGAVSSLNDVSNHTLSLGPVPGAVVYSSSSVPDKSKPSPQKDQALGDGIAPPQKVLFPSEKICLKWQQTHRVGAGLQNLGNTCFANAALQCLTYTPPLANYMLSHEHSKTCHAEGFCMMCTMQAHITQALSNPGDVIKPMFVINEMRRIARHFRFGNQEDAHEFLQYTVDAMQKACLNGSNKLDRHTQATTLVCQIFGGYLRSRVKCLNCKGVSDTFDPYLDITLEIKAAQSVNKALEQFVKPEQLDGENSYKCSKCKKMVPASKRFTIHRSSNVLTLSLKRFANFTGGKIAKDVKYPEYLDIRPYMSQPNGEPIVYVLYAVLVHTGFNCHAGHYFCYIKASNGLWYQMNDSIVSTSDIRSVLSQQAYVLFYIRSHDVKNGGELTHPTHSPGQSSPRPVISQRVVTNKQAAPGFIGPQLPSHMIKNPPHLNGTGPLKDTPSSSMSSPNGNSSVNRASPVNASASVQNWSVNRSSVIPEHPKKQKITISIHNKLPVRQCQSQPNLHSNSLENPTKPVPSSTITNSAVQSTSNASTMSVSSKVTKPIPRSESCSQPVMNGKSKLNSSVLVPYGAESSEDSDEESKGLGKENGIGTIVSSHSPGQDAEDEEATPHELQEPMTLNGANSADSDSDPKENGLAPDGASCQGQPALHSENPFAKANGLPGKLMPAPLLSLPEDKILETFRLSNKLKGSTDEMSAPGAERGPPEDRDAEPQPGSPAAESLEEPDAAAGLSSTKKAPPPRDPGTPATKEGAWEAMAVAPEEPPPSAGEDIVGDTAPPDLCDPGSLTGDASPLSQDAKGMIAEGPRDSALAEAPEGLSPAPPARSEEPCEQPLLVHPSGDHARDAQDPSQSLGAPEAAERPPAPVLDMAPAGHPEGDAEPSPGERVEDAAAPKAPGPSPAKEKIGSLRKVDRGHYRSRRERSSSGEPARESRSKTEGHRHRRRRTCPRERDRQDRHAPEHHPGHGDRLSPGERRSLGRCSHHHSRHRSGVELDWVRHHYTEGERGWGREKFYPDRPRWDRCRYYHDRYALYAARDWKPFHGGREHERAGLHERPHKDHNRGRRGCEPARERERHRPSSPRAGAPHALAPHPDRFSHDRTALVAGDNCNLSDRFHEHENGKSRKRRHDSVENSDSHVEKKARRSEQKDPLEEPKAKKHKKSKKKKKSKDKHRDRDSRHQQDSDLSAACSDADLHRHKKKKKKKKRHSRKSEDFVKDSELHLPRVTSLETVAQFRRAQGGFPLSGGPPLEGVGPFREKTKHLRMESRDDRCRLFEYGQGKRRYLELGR
Procedure, shortened: (§1)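 Global-median-normalised Spectronaut label-free quantities were compared by unpaired t-test, and values are average log2 ratios of fragment over vehicle. Only proteins with ≥2 unique peptides were used. HEK293T lysate (495 µg per sample) was treated in triplicate with fragment at 200 µM or vehicle for 3 h and then with Biotin-Ahx-Ub-VS at 0.5 µM final for 1 h. Labelled DUBs were then NeutrAvidin-enriched, digested with LysC and trypsin, and run by diaPASEF LC-MS/MS.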

[2] = target: USP46 (UniProt P62068)
Sequence of USP46 (P62068 whole entry): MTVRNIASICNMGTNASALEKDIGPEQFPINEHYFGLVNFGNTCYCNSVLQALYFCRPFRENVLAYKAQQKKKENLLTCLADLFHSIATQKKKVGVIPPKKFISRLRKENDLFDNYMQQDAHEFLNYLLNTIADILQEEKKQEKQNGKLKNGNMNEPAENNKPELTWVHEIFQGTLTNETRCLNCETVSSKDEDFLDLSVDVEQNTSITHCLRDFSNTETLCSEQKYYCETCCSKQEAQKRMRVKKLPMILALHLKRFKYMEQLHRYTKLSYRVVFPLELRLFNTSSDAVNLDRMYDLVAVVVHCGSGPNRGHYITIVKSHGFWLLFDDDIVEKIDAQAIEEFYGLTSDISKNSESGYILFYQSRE
Procedure, shortened: as §1

[3] = target: T2, USP47 (UniProt Q96K76)
T2 sequence (whole entry): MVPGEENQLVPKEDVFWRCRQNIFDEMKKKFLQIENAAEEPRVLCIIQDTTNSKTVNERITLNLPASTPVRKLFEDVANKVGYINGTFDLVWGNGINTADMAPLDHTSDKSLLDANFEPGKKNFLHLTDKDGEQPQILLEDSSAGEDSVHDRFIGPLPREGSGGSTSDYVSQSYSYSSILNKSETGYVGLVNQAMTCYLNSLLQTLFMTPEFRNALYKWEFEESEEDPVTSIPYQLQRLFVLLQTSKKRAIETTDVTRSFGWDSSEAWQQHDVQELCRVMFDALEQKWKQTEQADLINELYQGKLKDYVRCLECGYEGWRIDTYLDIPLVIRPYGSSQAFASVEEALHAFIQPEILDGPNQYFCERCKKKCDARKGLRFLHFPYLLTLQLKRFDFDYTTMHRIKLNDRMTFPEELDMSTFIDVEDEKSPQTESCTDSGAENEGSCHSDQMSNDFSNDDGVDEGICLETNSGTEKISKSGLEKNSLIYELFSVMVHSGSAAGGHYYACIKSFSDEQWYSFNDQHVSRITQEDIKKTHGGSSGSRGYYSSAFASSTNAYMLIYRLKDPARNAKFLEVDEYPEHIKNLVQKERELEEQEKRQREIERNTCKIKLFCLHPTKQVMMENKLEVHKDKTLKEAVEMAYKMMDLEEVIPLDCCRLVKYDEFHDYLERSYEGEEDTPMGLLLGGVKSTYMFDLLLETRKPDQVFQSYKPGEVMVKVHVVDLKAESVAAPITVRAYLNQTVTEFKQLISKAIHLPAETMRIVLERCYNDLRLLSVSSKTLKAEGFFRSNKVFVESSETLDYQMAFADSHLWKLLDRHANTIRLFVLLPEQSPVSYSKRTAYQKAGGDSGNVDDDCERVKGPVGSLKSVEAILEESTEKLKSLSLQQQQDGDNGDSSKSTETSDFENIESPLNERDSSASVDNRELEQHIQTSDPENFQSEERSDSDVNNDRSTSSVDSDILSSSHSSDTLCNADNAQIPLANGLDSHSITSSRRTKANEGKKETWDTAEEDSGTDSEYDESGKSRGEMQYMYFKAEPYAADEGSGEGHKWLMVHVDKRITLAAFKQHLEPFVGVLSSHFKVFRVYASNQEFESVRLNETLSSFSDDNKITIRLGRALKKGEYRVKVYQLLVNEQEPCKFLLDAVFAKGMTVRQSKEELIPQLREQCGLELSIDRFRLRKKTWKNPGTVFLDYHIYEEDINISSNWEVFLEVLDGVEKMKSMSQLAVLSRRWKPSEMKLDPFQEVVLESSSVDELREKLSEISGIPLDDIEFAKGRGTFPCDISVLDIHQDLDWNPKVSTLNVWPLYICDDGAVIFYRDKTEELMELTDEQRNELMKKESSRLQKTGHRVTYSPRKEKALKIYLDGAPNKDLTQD
Procedure, shortened: as §1

[4] = target: T3, USP48 (UniProt Q86UV5)
T3 sequence (whole entry): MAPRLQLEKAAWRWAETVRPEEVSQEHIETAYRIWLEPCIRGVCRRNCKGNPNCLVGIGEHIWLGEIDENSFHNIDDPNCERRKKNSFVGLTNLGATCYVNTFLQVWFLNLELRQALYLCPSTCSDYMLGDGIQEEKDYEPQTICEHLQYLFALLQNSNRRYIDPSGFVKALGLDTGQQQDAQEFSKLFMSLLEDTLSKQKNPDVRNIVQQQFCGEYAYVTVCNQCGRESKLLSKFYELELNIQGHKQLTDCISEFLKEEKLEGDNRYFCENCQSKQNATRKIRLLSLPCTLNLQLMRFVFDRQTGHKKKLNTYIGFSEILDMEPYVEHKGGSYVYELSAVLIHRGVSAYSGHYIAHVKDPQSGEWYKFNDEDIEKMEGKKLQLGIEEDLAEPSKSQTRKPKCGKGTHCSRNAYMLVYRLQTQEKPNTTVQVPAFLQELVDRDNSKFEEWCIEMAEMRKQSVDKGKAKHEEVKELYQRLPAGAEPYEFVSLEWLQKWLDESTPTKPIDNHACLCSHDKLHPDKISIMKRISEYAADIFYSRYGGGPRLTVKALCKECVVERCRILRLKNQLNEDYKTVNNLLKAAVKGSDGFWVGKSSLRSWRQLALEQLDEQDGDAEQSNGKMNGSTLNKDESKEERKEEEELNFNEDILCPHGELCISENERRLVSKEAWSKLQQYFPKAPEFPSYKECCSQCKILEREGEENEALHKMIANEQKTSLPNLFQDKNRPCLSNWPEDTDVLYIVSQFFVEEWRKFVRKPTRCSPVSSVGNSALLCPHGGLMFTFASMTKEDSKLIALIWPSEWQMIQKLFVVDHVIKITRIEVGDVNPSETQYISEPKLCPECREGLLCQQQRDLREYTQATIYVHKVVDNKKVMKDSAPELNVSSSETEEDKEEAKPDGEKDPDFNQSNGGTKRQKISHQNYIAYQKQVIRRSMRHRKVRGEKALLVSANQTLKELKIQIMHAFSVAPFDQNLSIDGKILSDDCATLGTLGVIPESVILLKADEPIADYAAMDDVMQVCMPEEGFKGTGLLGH
Procedure, shortened: as §1

[5] = target: T4, USP5 (UniProt P45974)
T4 sequence (whole entry): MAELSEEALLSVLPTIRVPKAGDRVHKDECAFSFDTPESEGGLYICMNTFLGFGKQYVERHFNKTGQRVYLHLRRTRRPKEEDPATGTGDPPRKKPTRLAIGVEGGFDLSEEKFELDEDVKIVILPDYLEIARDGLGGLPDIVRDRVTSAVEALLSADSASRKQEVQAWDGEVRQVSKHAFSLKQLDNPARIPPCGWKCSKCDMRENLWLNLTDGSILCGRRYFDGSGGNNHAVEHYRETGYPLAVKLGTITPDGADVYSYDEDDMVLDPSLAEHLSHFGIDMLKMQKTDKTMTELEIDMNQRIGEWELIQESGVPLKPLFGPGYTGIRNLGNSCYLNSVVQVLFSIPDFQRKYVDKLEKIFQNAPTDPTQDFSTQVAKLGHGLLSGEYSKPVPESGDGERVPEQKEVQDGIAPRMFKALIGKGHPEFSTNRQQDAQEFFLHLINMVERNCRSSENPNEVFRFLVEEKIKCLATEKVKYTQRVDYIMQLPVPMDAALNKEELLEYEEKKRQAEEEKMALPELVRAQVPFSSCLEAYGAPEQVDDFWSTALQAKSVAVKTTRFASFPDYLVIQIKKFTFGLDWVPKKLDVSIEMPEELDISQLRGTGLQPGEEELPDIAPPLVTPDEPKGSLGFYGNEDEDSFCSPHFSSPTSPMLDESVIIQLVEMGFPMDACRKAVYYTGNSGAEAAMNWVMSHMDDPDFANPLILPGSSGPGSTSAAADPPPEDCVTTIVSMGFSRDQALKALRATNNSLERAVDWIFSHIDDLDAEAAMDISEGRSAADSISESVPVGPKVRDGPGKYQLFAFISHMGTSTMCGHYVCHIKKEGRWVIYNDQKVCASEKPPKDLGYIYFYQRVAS
Procedure, shortened: as §1

[6] = target: USP54 (UniProt Q70EL1)
Sequence of USP54 (Q70EL1 whole entry): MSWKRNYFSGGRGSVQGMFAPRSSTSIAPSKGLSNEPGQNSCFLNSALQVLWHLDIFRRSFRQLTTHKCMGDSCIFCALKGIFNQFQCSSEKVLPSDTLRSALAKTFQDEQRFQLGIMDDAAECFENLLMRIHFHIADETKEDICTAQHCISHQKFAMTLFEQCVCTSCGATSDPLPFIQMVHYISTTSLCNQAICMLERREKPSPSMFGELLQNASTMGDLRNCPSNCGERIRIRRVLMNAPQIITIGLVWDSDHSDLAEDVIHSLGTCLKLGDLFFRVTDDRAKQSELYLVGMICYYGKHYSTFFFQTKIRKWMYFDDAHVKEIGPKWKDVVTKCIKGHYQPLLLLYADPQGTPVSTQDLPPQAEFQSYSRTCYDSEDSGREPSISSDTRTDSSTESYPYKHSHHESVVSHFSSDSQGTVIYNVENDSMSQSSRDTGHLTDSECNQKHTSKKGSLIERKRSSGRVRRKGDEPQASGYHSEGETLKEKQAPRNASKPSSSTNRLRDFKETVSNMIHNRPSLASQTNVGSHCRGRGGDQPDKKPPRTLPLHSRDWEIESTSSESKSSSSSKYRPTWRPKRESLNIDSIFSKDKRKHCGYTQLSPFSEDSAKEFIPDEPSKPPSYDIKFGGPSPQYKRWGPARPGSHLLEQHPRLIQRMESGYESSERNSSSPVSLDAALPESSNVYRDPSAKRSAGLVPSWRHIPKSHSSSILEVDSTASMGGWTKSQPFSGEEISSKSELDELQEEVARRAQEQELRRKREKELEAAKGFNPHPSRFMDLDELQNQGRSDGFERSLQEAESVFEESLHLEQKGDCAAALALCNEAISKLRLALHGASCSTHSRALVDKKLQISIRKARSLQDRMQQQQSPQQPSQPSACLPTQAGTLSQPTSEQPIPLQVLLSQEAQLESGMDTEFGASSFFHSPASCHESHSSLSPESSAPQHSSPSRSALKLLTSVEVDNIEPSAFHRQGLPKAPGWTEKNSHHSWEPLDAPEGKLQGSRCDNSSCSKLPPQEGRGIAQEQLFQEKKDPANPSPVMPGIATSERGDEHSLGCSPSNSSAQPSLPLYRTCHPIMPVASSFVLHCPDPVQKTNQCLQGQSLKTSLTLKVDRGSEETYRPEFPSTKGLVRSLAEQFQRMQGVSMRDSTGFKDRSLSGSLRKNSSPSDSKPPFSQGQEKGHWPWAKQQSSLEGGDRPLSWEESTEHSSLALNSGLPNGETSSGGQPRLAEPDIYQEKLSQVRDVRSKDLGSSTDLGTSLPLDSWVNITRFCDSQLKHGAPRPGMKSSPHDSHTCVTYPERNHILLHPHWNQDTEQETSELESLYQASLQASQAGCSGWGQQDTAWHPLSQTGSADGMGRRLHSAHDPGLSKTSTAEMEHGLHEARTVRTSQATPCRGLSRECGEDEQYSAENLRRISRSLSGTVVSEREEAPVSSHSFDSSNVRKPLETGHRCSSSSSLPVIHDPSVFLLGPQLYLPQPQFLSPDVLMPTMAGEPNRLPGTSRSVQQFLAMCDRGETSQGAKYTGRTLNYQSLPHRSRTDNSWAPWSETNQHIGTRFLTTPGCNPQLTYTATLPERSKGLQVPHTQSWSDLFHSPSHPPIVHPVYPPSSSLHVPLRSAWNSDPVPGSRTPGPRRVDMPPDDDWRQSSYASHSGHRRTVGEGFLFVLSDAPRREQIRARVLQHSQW
Procedure, shortened: as §1

[7] = target: USP7 (UniProt Q93009)
Sequence of USP7 (Q93009 whole entry, looked up): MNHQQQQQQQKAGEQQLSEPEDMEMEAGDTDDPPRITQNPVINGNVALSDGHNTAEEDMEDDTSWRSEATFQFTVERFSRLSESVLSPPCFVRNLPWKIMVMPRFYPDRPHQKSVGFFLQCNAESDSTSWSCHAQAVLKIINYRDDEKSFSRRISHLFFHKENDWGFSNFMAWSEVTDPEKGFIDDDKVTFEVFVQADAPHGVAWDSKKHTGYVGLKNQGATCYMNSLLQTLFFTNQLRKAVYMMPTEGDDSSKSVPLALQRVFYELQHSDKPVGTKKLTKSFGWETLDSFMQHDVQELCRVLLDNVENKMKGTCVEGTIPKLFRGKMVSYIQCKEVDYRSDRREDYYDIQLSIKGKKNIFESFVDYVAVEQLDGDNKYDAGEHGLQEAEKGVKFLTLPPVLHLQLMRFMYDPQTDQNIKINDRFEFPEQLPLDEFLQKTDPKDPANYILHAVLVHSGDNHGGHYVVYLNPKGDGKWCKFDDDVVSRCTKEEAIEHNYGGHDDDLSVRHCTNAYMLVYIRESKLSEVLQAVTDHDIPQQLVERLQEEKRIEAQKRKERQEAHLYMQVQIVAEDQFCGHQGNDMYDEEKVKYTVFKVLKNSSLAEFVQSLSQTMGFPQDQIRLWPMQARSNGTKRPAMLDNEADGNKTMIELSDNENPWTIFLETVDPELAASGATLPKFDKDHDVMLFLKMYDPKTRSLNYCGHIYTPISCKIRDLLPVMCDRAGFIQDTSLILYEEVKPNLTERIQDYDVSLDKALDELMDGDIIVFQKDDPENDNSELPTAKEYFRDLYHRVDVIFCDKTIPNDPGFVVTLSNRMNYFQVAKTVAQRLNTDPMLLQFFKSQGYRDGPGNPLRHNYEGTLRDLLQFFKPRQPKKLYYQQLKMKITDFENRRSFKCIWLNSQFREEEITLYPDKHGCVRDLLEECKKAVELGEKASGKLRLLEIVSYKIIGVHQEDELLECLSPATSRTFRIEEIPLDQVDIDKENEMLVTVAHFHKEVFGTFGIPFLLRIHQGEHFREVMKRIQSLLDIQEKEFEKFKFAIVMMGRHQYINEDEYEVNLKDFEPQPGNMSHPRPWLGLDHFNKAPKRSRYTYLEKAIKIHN
Procedure, shortened: as §1

[8] = target: T5, USP8 (UniProt P40818)
T5 sequence (whole entry): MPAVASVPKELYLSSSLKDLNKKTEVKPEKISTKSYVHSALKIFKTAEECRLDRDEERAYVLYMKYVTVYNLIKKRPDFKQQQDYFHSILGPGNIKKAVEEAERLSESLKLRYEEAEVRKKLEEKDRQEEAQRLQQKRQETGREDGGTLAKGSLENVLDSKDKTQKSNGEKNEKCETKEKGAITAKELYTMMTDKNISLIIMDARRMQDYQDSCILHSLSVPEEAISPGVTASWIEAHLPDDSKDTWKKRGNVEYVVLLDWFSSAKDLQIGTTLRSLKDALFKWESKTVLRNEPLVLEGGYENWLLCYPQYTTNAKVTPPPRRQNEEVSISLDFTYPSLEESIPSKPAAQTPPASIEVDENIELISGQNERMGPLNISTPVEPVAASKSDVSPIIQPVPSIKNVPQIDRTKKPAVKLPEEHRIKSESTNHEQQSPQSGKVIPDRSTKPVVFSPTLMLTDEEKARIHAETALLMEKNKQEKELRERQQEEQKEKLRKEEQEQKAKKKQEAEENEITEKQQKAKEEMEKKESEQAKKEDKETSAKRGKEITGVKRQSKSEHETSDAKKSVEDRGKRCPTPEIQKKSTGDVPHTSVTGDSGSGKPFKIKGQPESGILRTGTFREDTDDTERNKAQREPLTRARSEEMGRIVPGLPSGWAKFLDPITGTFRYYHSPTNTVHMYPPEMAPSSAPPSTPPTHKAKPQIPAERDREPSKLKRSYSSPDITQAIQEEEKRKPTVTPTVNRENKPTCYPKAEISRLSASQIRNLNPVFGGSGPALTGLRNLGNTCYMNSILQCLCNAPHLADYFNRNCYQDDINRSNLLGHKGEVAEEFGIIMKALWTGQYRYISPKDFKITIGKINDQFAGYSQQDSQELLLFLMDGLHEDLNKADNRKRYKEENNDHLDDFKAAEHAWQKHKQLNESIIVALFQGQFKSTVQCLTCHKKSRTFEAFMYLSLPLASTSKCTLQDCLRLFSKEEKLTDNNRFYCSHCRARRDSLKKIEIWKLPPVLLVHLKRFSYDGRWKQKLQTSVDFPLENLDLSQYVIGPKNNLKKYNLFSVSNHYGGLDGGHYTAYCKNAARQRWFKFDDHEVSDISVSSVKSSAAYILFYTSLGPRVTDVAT
Procedure, shortened: as §1

[9] = target: USP9X (UniProt Q93008)
Procedure, shortened: as §1

[10] = target: UniProt O00487
Sequence of UniProt O00487 (O00487 whole entry): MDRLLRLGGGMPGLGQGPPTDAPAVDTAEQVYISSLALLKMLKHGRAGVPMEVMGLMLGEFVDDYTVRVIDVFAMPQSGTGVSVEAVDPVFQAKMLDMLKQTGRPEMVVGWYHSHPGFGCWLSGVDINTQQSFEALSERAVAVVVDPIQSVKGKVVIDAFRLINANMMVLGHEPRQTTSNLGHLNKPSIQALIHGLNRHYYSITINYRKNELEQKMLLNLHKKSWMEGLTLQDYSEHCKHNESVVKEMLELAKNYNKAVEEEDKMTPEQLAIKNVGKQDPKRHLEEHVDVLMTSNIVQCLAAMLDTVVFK
Procedure, shortened: as §1

Measured: log2 ratio of Biotin-Ahx-Ub-VS probe labelling

Cl.O=C(CCl)N1CCN(Cc2ccccc2)CC1
inactive: [1] 0.128 | [2] -0.101 | [3] -0.389 | [4] -0.499 | [5] -0.052 | [6] 0.13 | [7] -0.607 | [8] -0.333 | [9] -0.369 | [10] -0.299
